Bioassay records (PubChem BioAssay)
A selection: hits, their analogues and other compounds. The true share with any hit is near 2%.
MBD2 DNA inh: inhibitors of human MBD2 binding to methylated oligonucleotide. TR-FRET. inhibition, % at 4.4 µM. 370,000 compounds, 0.31% hits. AID 686964; in the data active means inhibition above about 13%
Target sequence (Q9UBB5 whole entry, looked up): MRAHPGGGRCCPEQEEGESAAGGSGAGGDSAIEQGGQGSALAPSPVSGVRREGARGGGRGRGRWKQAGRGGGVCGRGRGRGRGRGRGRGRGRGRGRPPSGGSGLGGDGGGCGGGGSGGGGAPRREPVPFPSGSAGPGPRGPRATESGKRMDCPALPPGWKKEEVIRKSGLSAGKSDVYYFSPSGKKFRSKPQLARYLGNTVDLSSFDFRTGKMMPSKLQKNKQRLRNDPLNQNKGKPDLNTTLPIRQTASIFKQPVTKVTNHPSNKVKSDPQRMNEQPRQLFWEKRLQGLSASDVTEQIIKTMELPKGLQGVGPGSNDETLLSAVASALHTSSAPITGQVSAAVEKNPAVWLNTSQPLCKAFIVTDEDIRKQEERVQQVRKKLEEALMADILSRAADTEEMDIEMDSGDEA
LEDGF integ inh: blocks HIV-1 LEDGF/p75-dependent DNA integration. TR-FRET IN-LEDGF/p75 DNA integration, Eu/Cy5. inhibition, % at 3.7 µM. 370,000 compounds, 0.64% hits. AID 743269;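 active means inhibition above the screen-wide mean plus 3 SD, cut at about 13% in these data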;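 further: signal is the Cy5 over europium emission ratio at 671 and 618 nm; 0% = plate median of compound wells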
TCR-CD3 inh: human TCR-CD3 binding inhibition. TAMRA-labeled TCR probe fluorescence, biochemical. inhibition, % at 9.4 µM. 360,000 compounds, 0.37% hits;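 further: recombinant mutant TCR 2C K166C tagged with TAMRA read by polarization; 0% = receptor in buffer alone and 100% = receptor with positive control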
Rin1-Abl PPI inh: blocks binding of human Rin1 to Abl | AID 588664 | inhibition, % at 7.35 µM | TR-FRET Rin1/Abl binding, biochemical | 360,000 compounds, 0.4% hits | P00519+Q13671; in the data active means inhibition above about 5%, passing the limit was not always enough
UHRF1 MBD2 ctr: human UHRF1 methylated DNA binding inhibitors | Q96T88 | UHRF1 binding to methylated oligo, TR-FRET | inhibition, % at 4.4 µM | 370,000 compounds, 0.75% hits | AID 687016; in the data active means inhibition above about 21%;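 further: UHRF1 SRA domain binding a hemimethylated CpG hairpin DNA probe; 0% = median of test compound wells and 100% = reference inhibitor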
BSA TAMRA ctr: BSA probe counter-screen for TCR-CD3 inhibitors. shares compounds with TCR-CD3 inh. TAMRA-labeled BSA probe fluorescence counterscreen. inhibition, % at 9.4 µM. 1,200 compounds, 10% hits; in the data active means inhibition above about 23%;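 further: 0% = buffer low control and 100% = reference high control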
TCR-CD3 conf: TCR-CD3 interaction inhibition, confirmation. 1,200 compounds, 48% hits. TAMRA-labeled TCR probe fluorescence binding assay. AID 652036. inhibition, % at 9.4 µM. shares compounds with TCR-CD3 inh
The depositor's hits bear a star; . = not tested or not shown; + = active, no number. Unless noted, no stated cut-off is given here; in the data, active means inhibition above about 19%; inactive means the rest.

SMILES	MBD2 DNA inh	LEDGF integ inh	TCR-CD3 inh	Rin1-Abl PPI inh	UHRF1 MBD2 ctr	BSA TAMRA ctr	TCR-CD3 conf
COc1ccc(CN2CCC[C@]3(N[C@H](c4ccc(OC)cc4)[C@@H]4C(=O)N(C)C(=O)[C@@H]43)C2=O)cc1	6.4	-3.6	-2.6	2.4	2.4	.	.
O=C(CSc1nnc2ccccn12)NNC(=O)c1cccc([N+](=O)[O-])c1	-0.8	-5.9	79.7*	1.0	0.8	-2.6	3.9
COc1ccccc1CNC(=O)CSc1nc2c(oc3ccccc32)c(=O)n1CC1CCCO1 (stereo not drawn)	2.6	3.4	2.1	0.2	1.9	.	.
COc1ccc(C(=O)NNC(=S)NC(=O)/C=C/c2cccs2)cc1	1.2	0.8	24.6*	0.3	0.0	-1.4	12.1
Cc1cc(O)ccc1N/C=C1\CCCC1=O	-1.2	5.5	33.7*	-3.6	1.1	3.0	2.8
CCc1cccc(CC)c1NC(=O)CN1CCc2cc(OC)c(OC)cc2C1	.	.	.	3.5	.	.	.
CC(=O)c1ccc(OCCCC(=O)N2CCN(S(=O)(=O)c3cc(C)ccc3C)CC2)cc1	5.0	1.0	-3.7	1.0	0.7	.	.
COC(=O)COc1ccc(C(C2C(=O)CC(C)(C)CC2=O)C2C(=O)CC(C)(C)CC2=O)cc1	-3.1	3.4	20.4*	0.8	-0.1	0.6	2.5
CC[C@@]1(C(=O)OC)N[C@H](CN(C)C(=O)Nc2ccccc2)[C@@H]2C(=O)N(C)C(=O)[C@@H]21	-4.0	-4.2	1.6	1.8	-0.1	.	.
O=C(COC(=O)/C=C/c1ccc([N+](=O)[O-])cc1)NNC(=O)c1ccccc1	-5.7	-1.5	3.6	-1.5	-3.4	.	.
CC(C(=O)N1CCCCC1)n1sc2ccccc2c1=O (stereo not drawn)	-2.5	0.9	31.4*	-2.3	3.7	-0.7	0.8
O=C(NNC(=S)NC(=O)c1cccs1)c1ccc(O)cc1	-3.6	1.7	26.3*	-1.1	-4.7	-7.0	23.1*
CC(=O)Nc1ccc(N2C(=O)c3cccc4c(O)ccc(c34)C2=O)cc1	-11.6	-6.5	54.4*	-12.7	-18.5	74.3*	51.8*
CCc1ccccc1NC(=O)NNC(=O)c1ccc2ccccc2c1O	-1.1	-1.6	26.3*	0.1	-0.5	-4.0	21.8*
COCc1[nH]nc2c1C(c1ccccc1)NC2=O (stereo not drawn)	3.6	-2.6	-2.5	.	2.5	.	.
O=c1c2ccccc2ccc2ccccc12	1.6	-3.7	-3.5	-3.0	-1.6	.	.
Cc1ccc(C2N(c3ccccc3)C(=O)N3CCCN23)cc1 (stereo not drawn)	0.4	-0.8	4.7	-0.5	10.9	.	.
O=C(CCS(=O)(=O)c1ccc(Br)cc1)NCCc1ccccc1	2.6	-1.9	2.2	1.0	5.0	.	.
CC(=O)c1ccc(NC(=O)CN2C(=O)/C(=C/C(C)=C/c3ccccc3)SC2=S)cc1	-6.6	2.9	23.8*	-0.4	-4.4	16.7	49.2*
O=C(CCN1C(=O)/C(=C/c2ccccc2Cl)SC1=S)NNC(=O)c1ccccc1O	-5.5	-4.4	43.1*	-1.7	-0.3	2.5	34.4*
Cc1ccccc1NS(=O)(=O)c1ccc(C(=O)N2CCC2)cc1	-4.5	2.3	20.3*	0.8	-0.5	2.4	0.8
CC(C)(C)Cc1c(-c2ccc(Cl)cc2)nc2ccc(Br)cn12	0.8	-0.8	0.2	-5.1	11.3	.	.
COc1ccc(-c2[nH][nH]c(=O)c2NC(=O)c2ccccn2)cc1	-6.5	-6.2	4.2	3.6	-10.0	.	.
Cc1ccc(C(=O)NCCC(=O)N2CCOCC2)cc1	1.3	2.4	3.2	0.2	-0.3	.	.
C[C@@H]1CN([C@@H](C)CO)C(=O)Cc2cc(NC(=O)Nc3ccc(C(F)(F)F)cc3)ccc2O[C@@H]1CN(C)S(=O)(=O)c1ccc(Cl)cc1	-6.0	-0.9	48.0*	4.2	0.0	13.5	25.8*
Cc1ccc(NC(=O)COC(=O)c2ccc(Cl)nc2)cc1S(=O)(=O)N1CCCCC1	4.4	3.6	4.6	2.7	-3.5	.	.
O=[N+]([O-])c1ccc(O)c(/C=N/NC(=S)Nc2ccc(Cl)cc2Cl)c1	5.8	2.0	22.9*	-5.9	-1.2	-2.1	32.5*
C[C@H]1CN([C@@H](C)CO)C(=O)c2cccc(NC(=O)Nc3ccc(C(F)(F)F)cc3)c2O[C@@H]1CN(C)Cc1ccc(Cl)c(Cl)c1	2.5	-2.9	10.7	1.6	-3.2	.	.
COc1ccc(N(CC(=O)NC2CC3CCC2C3)S(=O)(=O)c2ccccc2)cc1OC (stereo not drawn)	0.5	-3.2	0.0	3.7	-1.0	.	.
